In PubChem BioAssay (NCATS):
Values joined by “and” are separate entries in the source; they are usually repeats but may differ in a detail not shown here. Equal entries are not always repeated. Inconclusive results are not listed. Active and inactive are the calls of the source. The call rests on the fitted dose curve; in most records, active means well fitted curve in the direction sought with a large enough effect; inconclusive means small, poorly fitted or top-dose-only effect, or another doubt; inactive means no such curve, though single readings can be large; an effect the other way counts as inactive or inconclusive.

How the values were obtained:
MKL-2 = assay: qHTS assay to identify novel small-molecules to repurpose for Merkel cell carcinoma treatment (AID 1296009); conditions: MCC and control cell lines, CellTiter-Glo viability, 72 h; series mostly up to 46 µM; further: nearly all actives have a fitted effect of over 60% in size
In short: (§1)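 Cells exposed to NPC (8-point) and MIPE (11-point) compound dilutions for 72 hr at 37 degree celsius; viability read by CellTiter-Glo luminescence, normalized to no-cell and DMSO in-plate controls.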

UISO = assay: as above; conditions: MCC and control cell lines, CellTiter-Glo viability, 72 h; series mostly up to 46 µM
In short: as §1

CASKI = assay: Primary qHTS to identify gynecologic anti-cancer compounds using libraries of approved drugs and bioactive compounds (AID 1345084); conditions: Gynecologic cancer cell panel viability, ATPlite luminescence, 48 h; series mostly up to 57.5 µM; further: nearly all actives have a fitted effect of over 55% in size
In short: (§2)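 Five-point cytotoxicity, 48 h drug exposure at 37 C, 5% CO2, on cells seeded 16 h beforehand. ATP content read by ATPlite luminescence.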

Es-2 = assay: as above; conditions: Gynecologic cancer cell panel viability, ATPlite luminescence, 48 h; series mostly up to 57.5 µM
In short: as §2

HeLa = assay: as above; conditions: Gynecologic cancer cell panel viability, ATPlite luminescence, 48 h; series mostly up to 57.5 µM
In short: as §2

Hek293T = assay: as above; conditions: Gynecologic cancer cell panel viability, ATPlite luminescence, 48 h, control line for the selectivity index; series mostly up to 57.5 µM
In short: as §2

WaGa = assay: qHTS assay to identify novel small-molecules to repurpose for Merkel cell carcinoma treatment (AID 1296009); conditions: MCC and control cell lines, CellTiter-Glo viability, 72 h; series mostly up to 46 µM; further: nearly all actives have a fitted effect of over 60% in size
In short: as §1

CAOV3 = assay: Primary qHTS to identify gynecologic anti-cancer compounds using libraries of approved drugs and bioactive compounds (AID 1345084); conditions: Gynecologic cancer cell panel viability, ATPlite luminescence, 48 h; series mostly up to 57.5 µM; further: nearly all actives have a fitted effect of over 55% in size
In short: as §2

C33A = assay: as above; conditions: Gynecologic cancer cell panel viability, ATPlite luminescence, 48 h; series mostly up to 57.5 µM
In short: as §2

NIH3T3 = assay: qHTS assay to identify novel small-molecules to repurpose for Merkel cell carcinoma treatment (AID 1296009); conditions: MCC and control cell lines, CellTiter-Glo viability, 72 h; at 44.8 µM (top of the series) unless noted; further: nearly all actives have a fitted effect of over 60% in size
In short: as §1

Measured: Potency
Potency means the concentration at half of the fitted maximal effect.

CN1CCN(Cc2ccc(NC(=O)Nc3ccc(Oc4cc(NC(=O)C5CC5)ncn4)cc3)cc2C(F)(F)F)CC1
active: MKL-2 0.264 µM | UISO 0.332 µM | CASKI 1.78 µM | Es-2 1.58 µM | HeLa 0.891 µM | Hek293T 1.41 µM

Cc1ccc(C(=O)Nc2cccc(C(F)(F)F)c2)cc1-c1ccc2nc(NCCN3CCOCC3)ncc2c1
active: CAOV3 22.4 µM | CASKI 14.1 µM | Es-2 11.2 µM | HeLa 11.2 µM
inactive: MKL-2 | WaGa | Hek293T

Cc1cc(CN2CCN(c3c(Br)cnc4nc(-c5ccc(N6CCN(C)CC6)cc5)[nH]c34)CC2)no1
inactive: C33A | CASKI | Es-2 | Hek293T
active: MKL-2 26.4 µM | HeLa 1.58 µM

Cc1ccc(S(=O)(=O)Nc2cc(Cl)ccc2C(=O)Nc2nc(-c3ccccc3)cs2)cc1
inactive: MKL-2 | WaGa

Cc1cn2c(-c3cn[nH]c3)cnc2c(Nc2ccc(C(=O)N3CCNCC3)cc2F)n1
inactive: MKL-2 | WaGa | C33A | CASKI | Es-2 | Hek293T

CCCCOc1c(C(=O)c2c(F)cc(C)cc2F)cnc2n[nH]cc12
inactive: MKL-2 | WaGa | C33A | CASKI
active: HeLa 8.91 µM

COc1ccc(C=Cc2cc(OC)c(OC)c(OC)c2)cc1O
inactive: MKL-2 | WaGa

Cn1c(=O)n(-c2ccc(C(C)(C)C#N)cc2)c2c3cc(-c4cnc5ccccc5c4)ccc3ncc21
inactive: MKL-2 | WaGa | HeLa
active: Hek293T 0.794 µM

Cc1c(C)n(Cc2ccc(-c3ccccc3C(=O)O)cc2)c2ccc(C(=O)N[C@@H](C)c3ccc([N+](=O)[O-])cc3)cc12
inactive: C33A | CAOV3 | CASKI | Es-2 | HeLa | Hek293T
active: MKL-2 0.332 µM | WaGa 0.469 µM

COc1cccc2nc(-c3cccs3)nc(NN3C(=O)C=C(C)C3=O)c12
active: MKL-2 0.935 µM | C33A 31.6 µM | CAOV3 15.8 µM | Es-2 2.51 µM | Hek293T 1.41 µM

CC(C)c1cc(-c2n[nH]c(=O)n2-c2ccc3c(ccn3C)c2)c(O)cc1O
inactive: MKL-2 | HeLa
active: UISO 0.372 µM | Hek293T 0.316 µM

O=c1c2ccccc2nc2n1CCc1c-2[nH]c2ccccc12
inactive: MKL-2 | WaGa | C33A | CAOV3 | CASKI | Es-2 | HeLa | Hek293T

CC[C@H](CO)Nc1nc(NCc2ccccc2)c2ncn(C(C)C)c2n1
inactive: MKL-2 | WaGa

C=CC(=O)Nc1cccc(Oc2nc(Nc3ccc(N4CCN(C)CC4)cc3OC)ncc2Cl)c1
inactive: MKL-2 | C33A | Es-2 | HeLa | Hek293T
active: WaGa 2.96 µM | CASKI 17.8 µM

CCN(CC)CCCCNc1ncc2cc(-c3cc(OC)cc(OC)c3)c(NC(=O)NC(C)(C)C)nc2n1
inactive: MKL-2 | WaGa

NC1(Cc2ccc(Cl)cc2)CCN(c2ncnc3[nH]ccc23)CC1
inactive: MKL-2 | CASKI | Es-2 | HeLa
active: C33A 10 µM | Hek293T 10 µM

CC[C@@H]1C(=O)N(C)c2cnc(Nc3ccc(C(=O)NC4CCN(C)CC4)cc3OC)nc2N1C1CCCC1
active: MKL-2 3.32 µM | WaGa 4.69 µM

CN(C)Cc1c(C(=O)NCCOc2ccc(C(=O)NO)cc2)oc2ccccc12
active: MKL-2 0.662 µM | WaGa 0.332 µM | C33A 4.47 µM | CASKI 3.98 µM | Es-2 5.01 µM | HeLa 2.82 µM | Hek293T 2.82 µM

Cc1[nH]nc2ccc(-c3cncc(OC[C@@H](N)Cc4ccccc4)c3)cc12
active: MKL-2 1.66 µM | UISO 0.833 µM | CASKI 6.31 µM | Es-2 8.91 µM | HeLa 2.24 µM | Hek293T 1.78 µM

CNC(=O)c1cc(Oc2ccc(NC(=O)Nc3cc(C(C)(C)C)nn3-c3ccc4ncccc4c3)c(F)c2)ccn1
inactive: MKL-2 | WaGa | CAOV3

CC(C)c1noc(N2CCC(COc3ccc(-c4ccc(S(C)(=O)=O)cc4)nc3)CC2)n1
inactive: MKL-2 | C33A | CASKI | Es-2 | HeLa

COc1cc2c(NC3CCN(C(C)C)CC3)nc(C3CCCCC3)nc2cc1OCCCN1CCCC1
active: MKL-2 6.62 µM | C33A 28.2 µM | CASKI 20 µM

COc1cc(C(=O)N2CCC(N3CCN(C)CC3)CC2)ccc1Nc1ncc2c(n1)N(C)c1ccccc1C(=O)N2C
active: MKL-2 2.35 µM | WaGa 16.6 µM
inactive: C33A | Es-2 | Hek293T

Cn1c2cc(S(C)=O)sc2c2cnn(Cc3cccc(N)c3)c(=O)c21 (stereo not drawn)
inactive: MKL-2 | WaGa

O=C(CCCCCCC(=O)Nc1ccc([C@H]2O[C@@H](CSc3nc(-c4ccccc4)c(-c4ccccc4)o3)C[C@@H](c3ccc(CO)cc3)O2)cc1)NO
inactive: CAOV3 | CASKI | Es-2 | HeLa | Hek293T
active: MKL-2 8.33 µM | WaGa 7.43 µM

Cc1cccc(C=NNc2cc(N3CCOCC3)nc(OCCc3ccccn3)n2)c1
active: MKL-2 16.6 µM
inactive: WaGa

Cc1nc(Nc2n[nH]c3c2CN(C(=O)N[C@H](CN(C)C)c2ccccc2)C3(C)C)c2sccc2n1
active: MKL-2 2.64 µM | UISO 1.48 µM | CASKI 7.94 µM | Es-2 8.91 µM | HeLa 8.91 µM | Hek293T 3.55 µM

Cc1nc2ccc(CN(C)c3ccc(C(=O)N[C@@H](CCC(=O)O)C(=O)O)s3)cc2c(=O)[nH]1
inactive: MKL-2 | C33A | CAOV3 | CASKI | Hek293T
active: WaGa 0.0833 µM

O=C(CCCCCCNC(=O)c1cnc(N(c2ccccc2)c2ccccc2)nc1)NO
active: MKL-2 5.9 µM | WaGa 2.96 µM | HeLa 11.2 µM

NCC(=O)Nc1ccc(-n2nc(C(F)(F)F)cc2-c2ccc3c(ccc4ccccc43)c2)cc1
inactive: MKL-2 | C33A | CAOV3 | CASKI | Es-2

Cc1cc(Nc2cc(NC(=O)c3c(Cl)cccc3Cl)ccn2)nc(N)n1
active: UISO 1.18 µM | WaGa 2.35 µM

CN(c1ncccc1CNc1nc(Nc2ccc3c(c2)CC(=O)N3)ncc1C(F)(F)F)S(C)(=O)=O
active: UISO 11.8 µM | WaGa 8.33 µM

CC(C)(C)NC(=O)[C@H]1CN(Cc2cccnc2)CCN1C[C@@H](O)C[C@@H](Cc1ccccc1)C(=O)N[C@H]1c2ccccc2C[C@H]1O
inactive: UISO | WaGa

CC(C)c1cnn2c(NCc3ccccc3)cc(N[C@@H](CO)[C@H](O)CO)nc12
active: MKL-2 1.05 µM | C33A 7.08 µM | CASKI 4.47 µM | Es-2 1.58 µM | HeLa 2.82 µM | Hek293T 1.41 µM

CC(C)(C)c1cnc(CSc2cnc(NC(=O)C3CCNCC3)s2)o1
active: UISO 0.743 µM

C[C@]1(CO)CN(c2cc(C(=O)Nc3ccc4c(c3)-c3c(c(C(N)=O)nn3-c3ccc(F)cc3)CC4)c(Cl)cn2)C[C@@]1(C)CO
active: UISO 9.35 µM | WaGa 18.7 µM
inactive: CAOV3 | HeLa | Hek293T

CC(NCc1ccc2c(c1)nc(NC(=O)c1ccc(-c3cn[nH]c3)s1)n2CC(C)(C)O)C(C)(C)C (stereo not drawn)
active: UISO 1.32 µM | WaGa 0.526 µM

C[C@]12CC[C@H](O)CC1=CCC1C2CC[C@]2(C)C(n3cnc4ccccc43)=CCC12 (stereo partly drawn)
inactive: UISO | WaGa | C33A | CAOV3 | CASKI | Es-2 | HeLa | Hek293T

Cc1ccc2nc(NC(=O)CSc3nc4c(c(=O)n3-c3ccccc3)SCC4)sc2c1
inactive: MKL-2 | C33A | CASKI | Es-2 | HeLa | Hek293T

c1cc(-c2cnn3cc(-c4ccc(OCCN5CCCCC5)cc4)cnc23)ccn1
active: UISO 5.9 µM | WaGa 13.2 µM

CN(C1CCc2c(c3ccccc3n2CC(=O)O)C1)S(=O)(=O)c1ccc(F)cc1 (stereo not drawn)
inactive: NIH3T3 | UISO | C33A | CAOV3 | CASKI | Es-2 | HeLa | Hek293T
active: WaGa 5.9 µM

COc1cc(C(=O)NS(=O)(=O)c2ccccc2C)ccc1Cc1cn(C)c2ccc(NC(=O)OC3CCCC3)cc12
inactive: WaGa | C33A | CAOV3 | CASKI | Es-2 | HeLa | Hek293T
active: UISO 20.9 µM

COc1cc(=C2C=c3ccccc3=N2)[nH]c1=Cc1[nH]c(C)cc1C
active: UISO 13.2 µM | WaGa 23.5 µM

C[C@@H](Oc1cc(-c2cnn(C3CCNCC3)c2)cnc1N)c1c(Cl)ccc(F)c1Cl
active: UISO 14.8 µM | WaGa 23.5 µM | C33A 20 µM | CAOV3 11.2 µM and 12.6 µM | CASKI 14.1 µM | HeLa 3.55 µM and 14.1 µM | Hek293T 25.1 µM

CCc1cc2c(cc1N1CCC(N3CCOCC3)CC1)C(C)(C)c1[nH]c3cc(C#N)ccc3c1C2=O
inactive: UISO | WaGa | C33A | CASKI | Es-2 | HeLa | Hek293T

C=CC(=O)Nc1cc2c(Nc3ccc(F)c(Cl)c3)ncnc2cc1C#CC(C)(C)N1CCN(C)CC1
active: UISO 7.43 µM | WaGa 5.26 µM

COc1ccc(OC)c(-c2nnc3ccc(-c4ccc(OC)c(O[C@@H]5CCOC5)c4)nn23)c1
active: MKL-2 18.7 µM | HeLa 22.4 µM

COc1ccc2c(c1)CC[C@@H](CN(C)CC(=O)O)[C@H]2c1ccccc1
inactive: NIH3T3 | C33A | CASKI | Es-2 | HeLa | Hek293T

COCCOc1ccc2c(c1)ncn2-c1ccc2cccc(N3CCC(N)CC3)c2n1
active: UISO 26.4 µM | WaGa 20.9 µM | Es-2 28.2 µM

C=CC(=O)Nc1cccc(Oc2nc(Nc3ccc(N4CCN(C)CC4)cc3)ncc2Cl)c1
inactive: Es-2
active: MKL-2 8.33 µM | CASKI 10 µM | HeLa 7.94 µM
